Source: PubChem BioAssay (NCATS)
Where “and” joins values, the source holds several entries; their conditions need not be identical. Identical values can stand only once. Records with an inconclusive call do not appear. Entries that show only a call come without a potency. Calls of active or inactive are those of the source. Unless noted, calls follow the shape of the full dose curve.

How the values were obtained:
[1] = Cell Viability - BJ (AID 421); conditions: BJ fibroblast viability, qHTS;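 also: potency is read from the fitted curve at half-maximal effect; cells exposed to compound for 40 hours at 37 °C before readout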
In short: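 Luminescent ATP signal (CellTiter-Glo, 20 min at room temperature) served as the read-out of viable BJ cells after 40 hours of compound treatment. Responses were scaled between DMSO and 100 uM tamoxifen, and AC50 values were obtained by Hill modeling.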

[2] = Cell Viability - HepG2 (AID 433); conditions: qHTS;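 also: potency is read from the fitted curve at half-maximal effect; potency for ATP loss meaning cytotoxicity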
In short: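 HepG2 cells, 1500 per well, treated 40 hr at 37 °C in complete medium; viability from intracellular ATP by CellTiter-Glo luminescence. Normalized to DMSO and 100 uM tamoxifen; AC50 from Hill fit of qHTS concentration-response.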

[3] = Cell Viability - N2a (AID 540; active = well fitted cell-killing curve with a large enough effect; also: nearly all actives have a fitted effect of over 45% in size); conditions: N2a mouse neuroblastoma cell viability; activity change, negative = cytotoxicity: at 92.2 µM (top of the series)
In short: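 Mouse neuroblastoma N2a cells, 1500/well, exposed to compounds 40 h at 37 °C in complete medium. Viability measured as cellular ATP by CellTiter-Glo luminescence; AC50 from Hill fits of concentration-response.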

[4] = target: Glucocorticoid receptor (Homo sapiens) (UniProt P04150); assay: qHTS assay for small molecule agonists of glucocorticoid receptor signaling (AID 588532; active = well fitted curve in the direction sought with a large enough effect in the signal ratio, with a control signal flat; the % refers to the signal ratio); conditions: HeLa MMTV-bla, beta-lactamase ratio, agonist, 18 h; stronger effect = higher value; percent of dexamethasone control, DMSO zero
Glucocorticoid receptor (Homo sapiens), sequence (P04150 whole entry, looked up): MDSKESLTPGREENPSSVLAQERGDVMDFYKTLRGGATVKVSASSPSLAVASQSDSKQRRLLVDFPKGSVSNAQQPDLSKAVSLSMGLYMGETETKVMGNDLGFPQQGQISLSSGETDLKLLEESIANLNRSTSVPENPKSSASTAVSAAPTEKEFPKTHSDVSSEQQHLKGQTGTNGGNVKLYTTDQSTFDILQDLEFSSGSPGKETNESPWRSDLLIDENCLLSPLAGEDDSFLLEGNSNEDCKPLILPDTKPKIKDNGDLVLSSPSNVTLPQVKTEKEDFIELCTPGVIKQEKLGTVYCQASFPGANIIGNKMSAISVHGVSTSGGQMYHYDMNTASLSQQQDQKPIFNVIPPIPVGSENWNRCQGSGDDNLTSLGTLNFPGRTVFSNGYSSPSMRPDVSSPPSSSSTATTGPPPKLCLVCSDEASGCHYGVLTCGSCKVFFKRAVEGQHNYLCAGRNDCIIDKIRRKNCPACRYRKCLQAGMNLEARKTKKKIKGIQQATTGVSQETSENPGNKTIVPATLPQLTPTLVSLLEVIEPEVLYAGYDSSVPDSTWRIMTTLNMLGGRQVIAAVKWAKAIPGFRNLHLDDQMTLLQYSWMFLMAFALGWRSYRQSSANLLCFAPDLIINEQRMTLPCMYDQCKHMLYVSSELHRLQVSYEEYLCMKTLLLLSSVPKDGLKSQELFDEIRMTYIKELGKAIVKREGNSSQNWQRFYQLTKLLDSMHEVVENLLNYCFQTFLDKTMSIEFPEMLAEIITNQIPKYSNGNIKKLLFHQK
In short: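 MMTV-bla HeLa beta-lactamase reporter cells in 1% charcoal/dextran FBS medium, compounds up to 92 uM for 18 h at 37 C, CCF4 readout; normalized to 0.1 uM dexamethasone (100%), EC50 and efficacy from Hill fits.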

[5] = target: Glucocorticoid receptor (Homo sapiens) (UniProt P04150); assay: qHTS assay for small molecule antagonists of glucocorticoid receptor signaling (AID 588533; active = well fitted inhibition curve with a large enough effect in the signal ratio, with a control signal flat, not every such curve was filed as active; the % refers to the signal ratio); conditions: HeLa MMTV-bla, GRE beta-lactamase ratio, antagonist mode, 18 h; series mostly up to 76.8 µM
In short: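 Antagonist-mode qHTS: compound titrations added to GRE-bla HeLa cells, then dexamethasone 2 nM final; 18 h, 37 C. CCF4 FRET fluorescence normalized to dexamethasone and DMSO; IC50 from Hill fit.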

[6] = qHTS assay for small molecule antagonists of peroxisome proliferator-activated receptor delta signaling (AID 588535; active = well fitted inhibition curve with a large enough effect in the signal ratio, with a control signal flat, not every such curve was filed as active; the % refers to the signal ratio;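 as to max response: cells co-treated with a PPAR-delta agonist as stimulator during compound exposure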); conditions: HEK293T PPARd-UAS-bla, beta-lactamase FRET ratio, 18 h; 460 nm channel
In short: (§1)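 Antagonist-mode beta-lactamase reporter (GeneBLAzer PPAR-delta-UAS-bla) in HEK293T cells, 2% charcoal/dextran FBS, 4000 cells/well. Compound titrations, 18 h at 37 C; CCF4 ratio read, IC50 and efficacy from Hill fits.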

[7] = qHTS assay for small molecule agonists of the antioxidant response element (ARE) signaling pathway (AID 651741; active = well fitted activation curve with a large enough effect in the signal ratio; the % refers to the signal ratio; also: potency is read from the fitted curve at half-maximal effect); conditions: HepG2 ARE-bla reporter, beta-lactamase FRET ratio, 16 h; series mostly up to 96 µM
In short: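 CellSensor ARE-bla HepG2 cells (2,000/well) carrying ARE-driven beta-lactamase, exposed 16 h at 37 C. LiveBLAzer B/G FRET substrate added for 2 h at room temperature; fluorescence intensity read.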

[8] = qHTS assay for small molecule activators of the p53 signaling pathway (AID 651743; active = well fitted activation curve with a large enough effect in the signal ratio, not every such curve was filed as active; the % refers to the signal ratio); conditions: HCT-116 p53RE-bla, beta-lactamase FRET ratio, 16 h; activation: stronger effect = higher value
In short: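 p53RE-bla HCT-116 cells carrying a beta-lactamase reporter under p53 response elements were exposed to compounds for 16 hours at 37 C. Reporter activity read as fluorescence after 2 hours at room temperature with LiveBLAzer B/G FRET substrate.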

[9] = qHTS assay for small molecule disruptors of the mitochondrial membrane potential - 1 hr assay (AID 651754); conditions: series mostly up to 92.2 µM; also: nearly all actives have a fitted effect of over 35% in size; also: potency is read from the fitted curve at half-maximal effect
In short: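 HepG2 cells, attached overnight, were exposed to compound for 1 hr at 37C, then stained 30 min with a potentiometric dye. Ratio of red aggregate (590nm) to green monomer (535nm) fluorescence reports membrane potential; collapse shifts signal toward green.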

[10] = Cell Viability - MRC5 (AID 434); conditions: MRC5 lung fibroblast viability, qHTS;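 also: potency is read from the fitted curve at half-maximal effect; potency reflects cytotoxicity seen as loss of intracellular ATP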
In short: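 MRC5 normal human lung fibroblasts, 1500 cells/well, exposed to compound for 40 hr at 37 C. Cellular ATP was read by CellTiter-Glo luminescence; data normalized to DMSO and 100 uM tamoxifen, with AC50 from Hill fits.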

[11] = MultiTox-Fluor Cytotoxicity Assay - LYMP1-001 - Live Cells (AID 947; active = well fitted cell-killing curve with a large enough effect); conditions: LYMP1-001 lymphoblastoid cells, live-cell protease fluorescence viability; series mostly up to 92.2 µM
[12] = target: Bile acid receptor (Homo sapiens) (UniProt Q96RI1); assay: qHTS assay for small molecule agonists of farnesoid X receptor signaling (AID 588527); conditions: HEK293T FXR-UAS-bla, beta-lactamase ratio, 16 h; stronger effect = higher value
Bile acid receptor (Homo sapiens), sequence (Q96RI1 whole entry, looked up): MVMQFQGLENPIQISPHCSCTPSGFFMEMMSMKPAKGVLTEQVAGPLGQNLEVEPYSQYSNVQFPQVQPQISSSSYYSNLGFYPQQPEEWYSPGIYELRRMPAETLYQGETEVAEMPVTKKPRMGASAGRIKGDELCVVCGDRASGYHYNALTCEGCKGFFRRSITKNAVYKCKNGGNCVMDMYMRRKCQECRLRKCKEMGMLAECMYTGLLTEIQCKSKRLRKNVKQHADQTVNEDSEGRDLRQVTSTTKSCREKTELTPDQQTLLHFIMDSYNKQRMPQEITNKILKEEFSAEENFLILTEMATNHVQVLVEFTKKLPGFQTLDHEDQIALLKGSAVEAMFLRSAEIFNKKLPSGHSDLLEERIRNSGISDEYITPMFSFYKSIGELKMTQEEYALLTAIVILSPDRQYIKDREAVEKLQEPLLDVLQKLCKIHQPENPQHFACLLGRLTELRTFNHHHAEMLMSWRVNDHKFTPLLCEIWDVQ
In short: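 FXR-UAS-bla HEK293T, 10% dialyzed FBS; cpds up to 92 uM titration, 16 h 37 C; CCF4 dye 2 h RT; fluorescence. Normalized to chenodeoxycholic acid 100 uM (100%) and DMSO (0%); Hill fit gives EC50, efficacy.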

[13] = target: Peroxisome proliferator-activated receptor delta (Homo sapiens) (UniProt Q03181); assay: qHTS assay for small molecule agonists of peroxisome proliferator-activated receptor delta signaling (AID 588534); conditions: HEK293T PPARdelta-UAS-bla, beta-lactamase ratio, 18 h; series mostly up to 76.7 µM
Peroxisome proliferator-activated receptor delta (Homo sapiens), sequence (Q03181 whole entry, looked up): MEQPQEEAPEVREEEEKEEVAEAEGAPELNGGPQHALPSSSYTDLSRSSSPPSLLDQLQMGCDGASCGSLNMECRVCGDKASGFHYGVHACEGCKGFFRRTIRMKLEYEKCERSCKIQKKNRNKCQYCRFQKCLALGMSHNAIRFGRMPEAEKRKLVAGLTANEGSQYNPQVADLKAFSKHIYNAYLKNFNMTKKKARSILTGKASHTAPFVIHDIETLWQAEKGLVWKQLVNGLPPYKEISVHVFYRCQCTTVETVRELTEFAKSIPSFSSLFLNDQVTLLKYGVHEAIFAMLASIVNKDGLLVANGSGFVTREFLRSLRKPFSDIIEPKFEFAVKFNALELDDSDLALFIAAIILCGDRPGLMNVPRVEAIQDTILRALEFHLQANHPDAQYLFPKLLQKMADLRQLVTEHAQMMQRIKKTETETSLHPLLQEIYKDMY
In short: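 Cells carrying a PPAR-delta beta-lactamase reporter were treated with compounds for 18 h at 37 °C in agonist mode. CCF4 fluorescence was read after 2 h; EC50 and efficacy from Hill fits.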

[14] = target: Vitamin D3 receptor (Homo sapiens) (UniProt P11473); assay: qHTS assay for small molecule antagonists of vitamin D receptor signaling (AID 588541); conditions: HEK293T VDR-UAS-bla, beta-lactamase ratio, antagonist mode; series mostly up to 76.7 µM;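 also: receptor activated by calcitriol during compound treatment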
Vitamin D3 receptor (Homo sapiens), sequence (P11473 whole entry, looked up): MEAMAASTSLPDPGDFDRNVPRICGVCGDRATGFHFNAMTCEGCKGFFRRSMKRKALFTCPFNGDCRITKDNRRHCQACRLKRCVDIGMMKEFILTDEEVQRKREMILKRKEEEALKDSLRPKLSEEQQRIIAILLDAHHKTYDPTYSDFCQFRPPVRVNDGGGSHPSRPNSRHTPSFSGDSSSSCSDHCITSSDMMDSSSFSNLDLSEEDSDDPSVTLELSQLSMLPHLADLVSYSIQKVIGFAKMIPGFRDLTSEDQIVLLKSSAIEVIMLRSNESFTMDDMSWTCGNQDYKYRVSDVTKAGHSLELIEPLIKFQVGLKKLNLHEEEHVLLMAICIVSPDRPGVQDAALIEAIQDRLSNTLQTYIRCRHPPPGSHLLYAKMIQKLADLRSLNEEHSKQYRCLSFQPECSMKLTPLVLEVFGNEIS
In short: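 VDR-UAS-bla HEK293T cells in 2% charcoal-stripped FBS were stimulated with 1-alpha,25-dihydroxyvitamin D3 (3 nM final) plus compound for 16 h at 37 C. The beta-lactamase CCF4 readout was normalized to 50 nM agonist and DMSO, and Hill fits gave IC50.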

[15] = target: Thyroid hormone receptor beta (Homo sapiens) (UniProt P10828); assay: qHTS assay for small molecule agonists of thyroid hormone receptor beta signaling (AID 588545); conditions: TR-UAS-bla GripTite HEK 293, beta-lactamase ratio, agonist mode, 18 h; series mostly up to 76.7 µM
Thyroid hormone receptor beta (Homo sapiens), sequence (P10828 whole entry, looked up): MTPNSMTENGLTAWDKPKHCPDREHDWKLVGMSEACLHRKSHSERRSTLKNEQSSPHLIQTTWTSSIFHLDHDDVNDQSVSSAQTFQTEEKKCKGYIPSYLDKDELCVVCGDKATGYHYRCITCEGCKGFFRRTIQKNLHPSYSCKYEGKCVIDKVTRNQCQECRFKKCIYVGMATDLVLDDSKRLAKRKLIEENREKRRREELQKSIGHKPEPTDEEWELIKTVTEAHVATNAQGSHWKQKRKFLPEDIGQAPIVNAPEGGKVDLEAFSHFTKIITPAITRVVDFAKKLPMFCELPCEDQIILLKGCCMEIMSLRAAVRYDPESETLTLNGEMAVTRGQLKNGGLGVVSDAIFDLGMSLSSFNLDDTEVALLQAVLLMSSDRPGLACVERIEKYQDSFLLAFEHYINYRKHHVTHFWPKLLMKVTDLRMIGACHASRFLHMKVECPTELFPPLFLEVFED
In short: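 TR-UAS-bla-GripTite HEK 293 cells in medium with 2% charcoal/dextran FBS, 0.1 mM NEAA and 1 mM sodium pyruvate were treated with titrated compounds for 18 hrs at 37 C. Beta-lactamase reporter was read with CCF4 dye (ex 405, em 460/530 nm); EC50 from Hill fits.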

[16] = target: Peroxisome proliferator-activated receptor gamma (Homo sapiens) (UniProt P37231); assay: qHTS assay for small molecule agonists of peroxisome proliferator-activated receptor gamma signaling (AID 588536; active = well fitted curve in the direction sought with a large enough effect in the signal ratio, with a control signal flat, not every such curve was filed as active; the % refers to the signal ratio); conditions: HEK293 PPARg-UAS-bla, beta-lactamase ratio, 16 h, percent of rosiglitazone response, DMSO as zero; series mostly up to 76.7 µM
Peroxisome proliferator-activated receptor gamma (Homo sapiens), sequence (P37231 whole entry, looked up): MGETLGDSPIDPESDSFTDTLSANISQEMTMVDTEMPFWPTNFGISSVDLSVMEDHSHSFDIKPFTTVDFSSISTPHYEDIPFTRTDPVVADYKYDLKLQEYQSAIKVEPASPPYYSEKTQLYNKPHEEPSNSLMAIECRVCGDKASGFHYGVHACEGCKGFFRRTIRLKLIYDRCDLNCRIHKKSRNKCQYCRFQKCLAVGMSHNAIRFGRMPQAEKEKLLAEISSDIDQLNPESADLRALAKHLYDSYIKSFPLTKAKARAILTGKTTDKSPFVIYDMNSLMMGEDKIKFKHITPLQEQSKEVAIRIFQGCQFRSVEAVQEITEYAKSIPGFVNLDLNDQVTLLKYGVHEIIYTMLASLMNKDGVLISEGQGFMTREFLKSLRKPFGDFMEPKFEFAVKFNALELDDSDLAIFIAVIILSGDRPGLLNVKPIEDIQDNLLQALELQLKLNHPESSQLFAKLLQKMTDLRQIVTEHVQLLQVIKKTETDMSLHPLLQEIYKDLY
In short: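 PPAR-gamma-UAS-bla HEK293 cells in medium with 1% charcoal/dextran-treated FBS were exposed to compounds for 16 h at 37 C. Beta-lactamase activity was read with CCF4 substrate (405 nm excitation, 460/530 nm emission).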

[17] = target: Peroxisome proliferator-activated receptor gamma (Homo sapiens) (UniProt P37231); assay: qHTS assay for small molecule antagonists of peroxisome proliferator-activated receptor gamma signaling (AID 588537; active = well fitted inhibition curve with a large enough effect in the signal ratio, with a control signal flat, not every such curve was filed as active; the % refers to the signal ratio;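 also: reporter cells co-stimulated with 50 nM rosiglitazone agonist during compound treatment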); conditions: HEK293 PPARg-UAS-bla, beta-lactamase ratio, antagonist mode; series mostly up to 76.8 µM
In short: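 PPARγ-UAS-bla HEK293 cells (3000/well) in 1% charcoal/dextran-stripped FBS are treated with compound, then stimulated with 50 nM rosiglitazone for 16 h at 37 °C. Read-out is CCF4 β-lactamase fluorescence after 2 h at RT. IC50 comes from Hill fits normalised to rosiglitazone and DMSO.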

[18] = target: Thyroid hormone receptor beta (Homo sapiens) (UniProt P10828); assay: qHTS assay for small molecule antagonists of thyroid hormone receptor beta signaling (AID 588547; active = well fitted inhibition curve with a large enough effect in the signal ratio, with a control signal flat, not every such curve was filed as active; the % refers to the signal ratio;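 also: cells stimulated with 0.4 nM T3 agonist during compound exposure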); conditions: TR-UAS-bla HEK293, beta-lactamase ratio, antagonist mode, 18 h
In short: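 TR-UAS-bla GripTite HEK293 cells in 2% charcoal/dextran FBS medium; compounds 0.59 nM to 92 uM with T3 at 0.4nM final, 18 h at 37 C. Beta-lactamase read by CCF4 fluorescence (460/530 nm); Hill fits gave IC50 and efficacy.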

[19] = target: Peroxisome proliferator-activated receptor delta (Homo sapiens) (UniProt Q03181); assay: qHTS assay for small molecule antagonists of peroxisome proliferator-activated receptor delta signaling (AID 588535); conditions: HEK293T PPARd-UAS-bla, beta-lactamase FRET ratio, 18 h; series mostly up to 76.7 µM;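 as to max response: cells co-treated with a PPAR-delta agonist as stimulator during compound exposure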
In short: as §1

[20] = target: Estrogen receptor (Homo sapiens) (UniProt P03372); assay: qHTS assay for small molecule antagonists of estrogen receptor alpha signaling (AID 588513; active = well fitted curve in the direction sought with a large enough effect in the signal ratio, with a control signal flat, not every such curve was filed as active; the % refers to the signal ratio); conditions: ER-alpha-UAS-bla HEK293, beta-lactamase ratio, antagonist mode; series mostly up to 76.9 µM
Estrogen receptor (Homo sapiens), sequence (P03372 whole entry, looked up): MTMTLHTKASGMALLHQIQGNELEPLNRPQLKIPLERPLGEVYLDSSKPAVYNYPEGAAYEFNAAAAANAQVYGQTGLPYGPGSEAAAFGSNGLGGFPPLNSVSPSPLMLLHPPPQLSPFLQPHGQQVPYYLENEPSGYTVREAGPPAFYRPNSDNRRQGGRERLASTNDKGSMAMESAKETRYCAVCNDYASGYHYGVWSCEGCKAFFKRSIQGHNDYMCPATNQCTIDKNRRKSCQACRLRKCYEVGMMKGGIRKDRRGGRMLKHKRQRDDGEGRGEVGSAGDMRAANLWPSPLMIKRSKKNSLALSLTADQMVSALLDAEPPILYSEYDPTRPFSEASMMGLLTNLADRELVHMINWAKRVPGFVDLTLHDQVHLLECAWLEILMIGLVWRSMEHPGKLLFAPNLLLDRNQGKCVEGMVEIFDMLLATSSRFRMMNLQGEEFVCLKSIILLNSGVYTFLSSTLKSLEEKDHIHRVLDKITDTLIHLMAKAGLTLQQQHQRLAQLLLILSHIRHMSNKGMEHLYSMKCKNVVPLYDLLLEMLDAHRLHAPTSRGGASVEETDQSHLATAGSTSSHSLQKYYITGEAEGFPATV
In short: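 ER-alpha-UAS-bla GripTite HEK 293 cells in 2% charcoal/dextran-treated FBS medium; compounds titrated (1:2, duplicate), then stimulated with 0.5 nM 17-beta-estradiol for 18 h at 37C. CCF4 beta-lactamase fluorescence; Hill-fit IC50 and efficacy.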

| Structure (SMILES) | Potency [1] | Potency [2] | Potency [3] | activation [4] | outcome [5] | max response [6] | Potency [7] | activation [8] | Potency [9] | Potency [10] | outcome [11] | activation [12] | outcome [13] | outcome [14] | Potency [15] | outcome [16] | Potency [17] | activity change % (negative = inhibition) [18] | outcome [19] | Potency [20] |
| --- | --- | --- | --- | --- | --- | --- | --- | --- | --- | --- | --- | --- | --- | --- | --- | --- | --- | --- | --- | --- |
| C=CCO | > 92 µM (inactive) | > 92 µM (inactive) | inactive | 3.6% (inactive) | inactive | 11.9% | inactive | -1.01% (inactive) | inactive |  |  |  |  |  |  |  |  |  |  |  |
| CCCCC(=O)Cl | > 92 µM (inactive) |  | inactive |  | inactive | 20% |  | 1.32% (inactive) | inactive | > 92 µM (inactive) | inactive | 3.38% (inactive) | inactive | inactive | inactive |  |  |  |  |  |
| CCOC(=O)C1OC1(C)c1ccccc1 (stereo not given) | > 92 µM (inactive) |  | inactive | -3.51% (inactive) |  |  |  | -3.07% (inactive) | inactive | > 92 µM (inactive) | inactive |  |  |  |  | inactive | inactive | 6.83% (inactive) |  |  |
| BrCC(Br)C1CCC(Br)C(Br)C1 (stereo not given) | > 92 µM (inactive) | > 92 µM (inactive) | inactive | 3.61% (inactive) |  |  |  | -5.49% (inactive) | inactive | > 92 µM (inactive) | inactive |  |  |  | inactive |  |  | 5.99% (inactive) |  |  |
| ClCCOCCCl | > 92 µM (inactive) |  | inactive | 0.183% (inactive) | inactive | 5.43% | inactive | -1.88% (inactive) | inactive | > 92 µM (inactive) | inactive | -1.24% (inactive) | inactive |  | inactive | inactive |  | 0.0195% (inactive) | inactive |  |
| Oc1ccc(Cl)c(Cl)c1Cl | > 92 µM (inactive) | > 92 µM (inactive) |  | 6.93% (inactive) |  |  | 42.2 µM (active) | -0.769% (inactive) | 42.2 µM (active) | > 92 µM (inactive) | inactive | 0.826% (inactive) | inactive | inactive |  | inactive | inactive | 14.5% (inactive) |  |  |
| Cc1ccc(N)cc1C | > 92 µM (inactive) |  | inactive |  |  | 3.44% |  | -1.62% (inactive) | inactive | > 92 µM (inactive) | inactive | 1.96% (inactive) | inactive | inactive | inactive | inactive |  | 9.98% (inactive) | inactive | inactive |
| CC12CC1(C)C(=O)N(c1cc(Cl)cc(Cl)c1)C2=O (stereo not given) | > 92 µM (inactive) | > 92 µM (inactive) | inactive | -1.15% (inactive) and -3.35% (inactive) | inactive | -1.5% and 19.3% |  | 3.14% (inactive) |  |  |  |  | inactive | inactive | inactive | inactive | inactive | 4.26% (inactive) and 9.02% (inactive) | inactive |  |
